Test results: the supplement of paper PMC3724861
This excerpt belongs to a sample that is enriched for hits. No count for the full screen is at hand. Values without a mark were called inactive.

What follows are sequences tested on T1, Caupolican (Caup) homeodomain DNA-binding domain (assay: PBM E-score (8-mer, recovered from the published 9-mer minima) (E-score (dimensionless, -0.5 to 0.5)); Drosophila protein; higher = stronger relative binding preference, active = 0.31 or more).
T1 sequence: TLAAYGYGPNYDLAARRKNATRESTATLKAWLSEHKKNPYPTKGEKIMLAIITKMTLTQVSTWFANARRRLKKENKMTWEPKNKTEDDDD
In short: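 An enrichment score, with higher meaning stronger, expresses relative binding preference for each short DNA word. The protein used was Caup's homeodomain DNA-binding domain (residues 214-303), produced by in vitro transcription and translation and tested at 100 nM on custom-designed protein binding microarrays. The 8-mer values were recovered from published 9-mer scores, each equal to the lower of its two constituent 8-mer scores.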

| Sequence | PBM E-score |
| --- | --- |
| CCCTGTCG | -0.0227 |
| GCGTGTAA | 0.327 (active) |
| GTCATCTA | 0.0593 |
| TAGCTCGA | -0.0721 |
| AATGTCGG | 0.119 |
| CGGTTACA | 0.183 |
| CCCACGAG | -0.148 |
| TCGTGTCA | 0.328 (active) |
| CAAGTACC | 0.159 |
| AAAACAGT | 0.11 |
| GCGTGTTA | 0.284 |
| AACATAAT | ≥ 0.327 (active) |
| CTGACATC | 0.28 |
| CAAGACTA | 0.107 |
| ACCCCTCA | -0.091 |
| TGGACACA | 0.199 |
| GACATAAA | 0.288 |
| GGCAAGCA | -0.119 |
| CATGACGC | 0.032 |
| GCAAGTTA | 0.0766 |
| ACATGTGG | 0.308 |
| GAAAATCA | 0.141 |
| CCTGTATC | 0.125 |
| CTGAAATA | 0.0494 |
| CGTCTATC | 0.0194 |
| ACGCTGTG | 0.0319 |

| Sequence | PBM E-score |
| --- | --- |
| CTGCCGTC | -0.128 |
| ATACATAG | 0.292 |
| GCGTGTGA | 0.0667 |
| CCCTTTCA | -0.126 |
| CAGTACAA | 0.304 |
| ACTCAAGA | -0.0159 |
| GTACATGA | 0.435 (active) |
| AGATGTTG | 0.203 |
| AAAATGTC | 0.217 |
| GGTATGTA | 0.277 |
| AGGACATC | 0.233 |
| CATCTAGG | -0.0637 |
| GCAAGTGC | -0.0754 |
| ATCAAAGC | -0.0471 |
| AAATGTAG | 0.0799 |
| ACGTCGAG | -0.0187 |
| ATTGTTGA | 0.279 |
| ACACGACA | ≥ 0.386 (active) |
| AAACTCGA | 0.0205 |
| ATCTTCTG | -0.0212 |
| CGACGATC | 0.00125 |
| CTCATGGA | 0.0584 |
| CTCATGTA | 0.377 (active) |
| ATGTTACA | 0.406 (active) |
| CCCATGTA | 0.326 (active) |
| GACGCGTC | -0.0916 |

| Sequence | PBM E-score |
| --- | --- |
| GCGACAAC | 0.224 |
| ATGTTTCC | 0.236 |
| TGAGCAAA | 0.0543 |
| ATGAGTTC | 0.0362 |
| CTTTTCGC | -0.012 |
| ACCAGTGC | -0.019 |
| ACACATGG | 0.167 |
| ATTAACAC | 0.326 (active) |
| GCTTACAA | 0.22 |
| CTTGTACC | 0.389 (active) |
| CGACAACC | 0.186 |
| CCCGTGTC | 0.145 |
| CTGGGTTC | -0.0931 |
| GGATGTCA | 0.311 (active) |
| AAAGCCGA | -0.139 |
| CCGGGAGC | -0.282 |
| ATGTCGAG | 0.274 |
| CTCGTCAA | 0.0256 |
| AATCGTGA | 0.102 |
| CTGTCATA | 0.246 |
| ATCATGGC | -0.0613 |
| GTCTTGCA | 0.0651 |
| ATGCTGAC | 0.119 |
| CTATATTA | 0.168 |
| AGGTGTTA | 0.207 |
| TCCTGTAA | 0.2 |

| Sequence | PBM E-score |
| --- | --- |
| CAGTTCTA | 0.0212 |
| ACACGAAG | 0.174 |
| CCACAGCC | -0.141 |
| GAATCGGA | -0.0551 |
| CATGGGGG | -0.157 |
| AACATCTA | 0.252 |
| GCTACAAC | 0.169 |
| GTAACGTA | 0.198 |
| ACTTGACC | -0.0545 |
| GCACCGCA | -0.175 |
| CAGTACAC | 0.288 |
| ATTACATG | 0.447 (active) |
| AGCCCGAG | -0.187 |
| GAATGTAA | 0.223 |
| GAATGACA | 0.259 |
| CATTACAA | 0.288 |
| ACATGACC | 0.303 |
| ATGACAGA | 0.22 |
| TACAAACA | ≥ 0.368 (active) |
| CAACACAA | 0.241 |
| AAGACATG | 0.381 (active) |
| CATGTCCC | 0.33 (active) |
| TAACGCTA | -0.0254 |
| TACAAAAA | 0.255 |
| CACTCTGA | 0.0251 |
| AAGGCGCG | -0.205 |

| Sequence | PBM E-score |
| --- | --- |
| AGTATCAA | 0.148 |
| ATAATCAG | 0.101 |
| TACATCGA | 0.314 (active) |
| CGAATCTC | 0.0162 |
| CACATATG | 0.15 |
| TGTACACA | 0.407 (active) |
| GAGGTACC | -0.137 |
| AGACAGGC | -0.00368 |
| CAAACATG | 0.391 (active) |
| CGCTTGGA | -0.0438 |
| AAATACAT | 0.338 (active) |
| ACTAGCCA | 0.0322 |
| CCCTGTCA | 0.129 |
| ATATGACA | 0.336 (active) |
| CAGTGTAC | 0.207 |
| CACTAAAG | -0.125 |
| GCCCGTAC | -0.0447 |
| ATTACATC | 0.374 (active) |
| GACATGGC | 0.314 (active) |
| AGAGGTGG | -0.107 |
| ACGAACAT | 0.349 (active) |
| AGGTTACG | -0.0221 |
| GCAACTAC | 0.0804 |
| GATATACA | 0.263 |
| AATACACA | 0.311 (active) |
| AACATCAA | ≥ 0.316 (active) |

| Sequence | PBM E-score |
| --- | --- |
| AAACACAT | 0.229 |
| CATCATGA | 0.11 |
| AATTCGTC | 0.0479 |
| ACCATGTG | 0.145 |
| AAATGTCT | 0.106 |
| CATCCCGC | -0.146 |
| CAGATGCG | -0.00655 |
| CATTGTAC | 0.323 (active) |
| AACTACAT | 0.408 (active) |
| ACGTACAC | 0.333 (active) |
| ACCCGGGC | -0.196 |
| TCATGCCA | 0.0318 |
| GGTATACA | 0.183 |
| AGTGTATA | 0.14 |
| GATTACCA | 0.0721 |
| AGGTACTG | 0.0558 |
| CCTACCGA | -0.0361 |
| GTACATCA | 0.383 (active) |
| CACATGAC | 0.242 |
| CATGTTTA | 0.399 (active) |
| GAAGAACA | 0.3 |
| ACTGCCTG | -0.0684 |
| CGTGTATA | 0.321 (active) |
| ATCTTGTC | 0.308 |
| GACGGCTA | -0.167 |
| AATGTCGA | 0.212 |

| Sequence | PBM E-score |
| --- | --- |
| CCTTGTCG | 0.277 |
| TTACAAAA | 0.203 |
| AACATATA | 0.323 (active) |
| ATAGGCGA | -0.0622 |
| AAACATCT | 0.215 |
| GATGTGCA | 0.102 |
| ATAACAAG | ≥ 0.373 (active) |
| TGTATCAA | 0.315 (active) |
| ACATAAAA | 0.221 |
| TCATTTAA | 0.167 |
| ACCTACCC | -0.14 |
| CAAGAGAG | -0.0747 |
| CGAGGTCA | -0.0898 |
| TGAGTGCA | -0.0812 |
| CTGACTGC | -0.0466 |
| GCATGCGC | -0.104 |
| ACCCCATC | -0.158 |
| GTGTTCGA | 0.236 |
| ACGCGCTC | -0.0722 |
| ACATGCAT | 0.376 (active) |
| CAACCCCA | -0.102 |
| AAGACATT | 0.0764 |
| ATGTAAGA | 0.332 (active) |
| TGTAGACA | ≥ 0.313 (active) |
| GCTCCATA | -0.111 |
| ATAACATC | 0.318 (active) |

| Sequence | PBM E-score |
| --- | --- |
| AAGTTCGC | -0.11 |
| ACACAATA | 0.31 (active) |
| AAAGCTCG | -0.0924 |
| GTGTGAAC | 0.0865 |
| ACAACAGC | 0.214 |
| GACAAGAC | 0.325 (active) |
| AGATACAA | 0.296 |
| AAGACATA | 0.229 |
| CAGCCTGG | -0.164 |
| CCATGTAA | 0.404 (active) |
| GACATGCA | 0.394 (active) |
| TGACAAAA | 0.186 |
| AAGGCGAC | 0.00668 |
| TACATGAA | 0.383 (active) |
| CGCCCCCA | -0.285 |
| GTCATGTA | 0.43 (active) |
| ACATGATC | 0.357 (active) |
| CTGTTAGC | -0.0813 |
| ATAAGTAT | 0.0762 |
| GTACAATA | 0.306 |
| AATGTAGA | 0.139 |
| CTTAGACA | 0.0709 |
| AAACATAC | 0.292 |
| AGCTTGTC | 0.261 |
| ACATCACG | 0.217 |
| CCATAGCA | 0.0725 |

| Sequence | PBM E-score |
| --- | --- |
| CCCTCTAG | -0.126 |
| CACACAAC | 0.14 |
| AATAGCCT | -0.0311 |
| CAGGGGTA | -0.133 |
| CGTAGTTA | 0.157 |
| ACTATGTG | 0.131 |
| CATGGCCC | -0.169 |
| GTGTGTCA | ≥ 0.312 (active) |
| CCGGAAAG | -0.15 |
| CTTTGCGA | -0.0806 |
| TCGTACAA | ≥ 0.37 (active) |
| CGCGGAGA | -0.112 |
| CGATATTA | 0.219 |
| CATGTTGC | 0.279 |
| CCCGAATC | -0.201 |
| CTCGTGAA | 0.027 |
| GTTTGTCA | 0.187 |
| AGCCCTTC | -0.22 |
| CTCTGTAA | 0.12 |
| ACATGCCA | 0.336 (active) |
| ATTGAAAA | 0.0968 |
